The source of these data is PubChem BioAssay (NCATS).

Where “and” joins values, the source holds several entries; their conditions need not be identical. Identical values can stand only once. Values without a mark were called inactive. Results filed as inconclusive are left out. Calls of active or inactive are those of the source. Unless noted, the call rests on the fitted dose curve; in most records, active means well fitted curve in the direction sought with a large enough effect; inconclusive means small, poorly fitted or top-dose-only effect, or another doubt; inactive means no such curve, though single readings can be large; an effect the other way counts as inactive or inconclusive. Where only a bound is given, the exact number is not on record here.

Assay [1] can be described thus: Cell Viability - BJ (AID 421; calls by dose curve;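 further: potency means the concentration at half of the fitted maximal effect; cells exposed to compound for 40 hours at 37 °C before readout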). As to conditions: BJ fibroblast viability, qHTS. The method, boiled down: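 Cytotoxicity in human BJ foreskin fibroblasts is scored as loss of cellular ATP after a 40-hour exposure, measured by luciferase luminescence. Controls are DMSO and 100 uM tamoxifen.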
Background: Quantitative high-throughput screening tests each substance at several concentrations.

Assay [2] is described as follows: Cell Viability - MRC5 (AID 434; calls by dose curve;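 further: potency means the concentration at half of the fitted maximal effect; potency reflects cytotoxicity seen as loss of intracellular ATP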). As to conditions: MRC5 lung fibroblast viability, qHTS. The method, boiled down: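 MRC5 normal human lung fibroblasts, 1500 cells/well, exposed to compound for 40 hr at 37 C. Cellular ATP was read by CellTiter-Glo luminescence; data normalized to DMSO and 100 uM tamoxifen, with AC50 from Hill fits.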
Assay [3] deals with Mitogen-activated protein kinase 10 (Mus musculus) (UniProt Q61831). Kind of assay: JNK3 AlphaScreen Assay (AID 530; active means well fitted curve in either direction with a large enough effect, not every such curve was filed as active;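 further: kinase came from lysate of stimulated human HepG2 cells; signal reports phosphorylation of biotinylated GST-cJun 1-79 at Ser73 with 10 µM ATP; on the % scale 0 is the no-effect control and ±100 the full control effect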). As to conditions: JNK3 lysate, c-Jun phosphorylation; series mostly up to 57.1 µM. The method, boiled down: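 Pre-activated (IL-1β/TNFα) JNK3 in HepG2 lysates phosphorylates biotin-GST-cJun(1-79), 10 uM ATP; anti-phospho-cJun(Ser73) AlphaScreen read at room temperature, pH 7.6 Tris buffer. Compounds pre-incubated 15 min as titrations.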
A general note: In Alpha technology, singlet oxygen from a donor bead excites a nearby acceptor bead.

Assay [4] in a line: Cell Viability - N2a (AID 540). Further: nearly all actives have a fitted effect of over 45% in size. Further: potency means the concentration at half of the fitted maximal effect.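 On activity change, negative = cytotoxicity: plate controls were DMSO alone for no effect and tamoxifen control for full effect.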 As to conditions: N2a mouse neuroblastoma cell viability; activity change, negative = cytotoxicity: at 92.2 µM (top of the series). The method, boiled down:
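Luminescent ATP signal (CellTiter-Glo, 20 min at room temperature) served as the viability read-out after N2a cells were treated with compounds for 40 hours at 37 °C. Concentration-response data were fitted to the Hill equation for AC50.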

Assay [5] can be described thus: Cell Viability - NIH 3T3 (AID 541). Further: nearly all actives have a fitted effect of over 25% in size. Further: potency means the concentration at half of the fitted maximal effect.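 On activity change, negative = cytotoxicity: plate controls were DMSO alone for no effect and tamoxifen positive control for full effect.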 As to conditions: NIH 3T3 cell viability, qHTS; activity change, negative = cytotoxicity: at 92.2 µM (top of the series). A digest of the protocol: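 Luminescent ATP signal (CellTiter-Glo) served as the viability read-out after NIH 3T3 cells were exposed to compounds over a concentration range for 40 hr at 37 °C. Hill-equation modelling of concentration-response data gave AC50.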

Assay [6] is described as follows: Cell Viability - Renal Proximal Tubule (AID 545). Further: nearly all actives have a fitted effect of over 40% in size. Further: potency means the concentration at half of the fitted maximal effect. The following applies: renal proximal tubule cells viability; activity change, negative = cytotoxicity: at 91.7 µM (top of the series) unless noted. The method, boiled down: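 In this qHTS format, normal rat kidney-derived proximal tubule cells in complete culture medium receive compound titrations, then sit 40 hours at 37 °C before luciferase-based ATP quantitation; potency is reported as AC50 from concentration-response curves.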

A short description of assay [7]: Cell Viability - Mesenchymal (AID 546).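 Further: cells exposed to compound for 40 hours before reading.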 Further: potency means the concentration at half of the fitted maximal effect. The following applies: mesenchymal cells viability, qHTS; activity change, negative = cytotoxicity: at 91.7 µM (top of the series). The method, boiled down:
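Human kidney mesenchymal cells from normal renal glomeruli, 1000 cells/well, rested 5 hr at 37 °C, then treated 40 hr at 37 °C in complete medium. Cellular ATP read by CellTiter-Glo luminescence; AC50 from Hill-equation fits.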

The nature of assay [8]: Cellular Toxicity (caspase-3) HepG2 (AID 654).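 Further: cells exposed to compound for 16 hours before reading; 0% = DMSO alone and 100% = caspase signal from 100 µM tamoxifen.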 The following applies: HepG2 caspase-3 activation, luminescence, 0% = DMSO only, 100% = tamoxifen; series mostly up to 92.2 µM. A digest of the protocol:
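Cells plated 5 hr at 37 °C, compound added, incubated 16 hr at 37 °C. Caspase-Glo 3/7 reagent followed, 20 min at room temperature, then luminescence read. Activation scored as signal increase; AC50 from Hill fit.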

Assay [9] in a line: Cellular Toxicity (caspase-3) HUV-EC-C (AID 656). As to conditions: HUV-EC-C cells, caspase-3 activation (apoptosis), vehicle = 0, 100 µM tamoxifen = 100%; series mostly up to 92.2 µM. A digest of the protocol: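 Concentration-dependent caspase 3/7 induction was assessed in HUV-EC-C cells exposed for 16 hours. Data scaled between DMSO and tamoxifen (100 uM) controls.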
The nature of assay [10]: Cellular Toxicity (caspase-3) MRC-5 (AID 659). As to conditions: MRC-5 cells, luminescence, normalized: DMSO 0%, 10 µM staurosporine 100%; series mostly up to 91.7 µM. The method, boiled down: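 MRC-5 human normal lung fibroblasts, 1500 cells/well, treated 16 h at 37 °C in complete medium. Caspase 3/7 measured by Caspase-Glo luminescence after 1 h at room temperature. Normalized to DMSO and 10 uM staurosporine; AC50 from Hill fit.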

A short description of assay [11]: Cellular Toxicity (caspase-3) N2a (AID 665).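 Further: compound exposure lasted 16 h at 37 °C before readout.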 As to conditions: N2a cells, luminescence, normalized: DMSO 0%, 10 µM staurosporine 100%; series mostly up to 92.2 µM. A digest of the protocol: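 N2a cells, 1500/well, 5 h settle at 37 °C; cpd 16 h, 37 °C; Caspase-Glo 3/7, 1 h RT; luminescence. Norm: DMSO = 0, 10 uM staurosporine = 100%. AC50, Hill fit.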
Assay [12] in a line: Cellular Toxicity (caspase-3) Renal Proximal Tubule (AID 667).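 Further: cells exposed to compound for 16 hours at 37 °C before detection.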 The following applies: renal proximal tubule cells; at 91.7 µM (top of the series) unless noted. A digest of the protocol:
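Caspase-Glo 3/7 read-out, rat primary kidney proximal tubule cells. Compound exposure 16 h, 37 °C; detection after 1 h at RT. Activity scaled to DMSO and 10 uM staurosporine.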

Assay [13] is described as follows: MultiTox-Fluor Cytotoxicity Assay - LYMP1-003 - Live Cells (AID 962).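 Further: cells exposed to compound for 16 hours at 37 °C.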 Further: potency means the concentration at half of the fitted maximal effect. As to conditions: LYMP1-003 lymphoblastoid cells, MultiTox-Fluor live-cell protease fluorescence; series mostly up to 92.2 µM. The method, boiled down: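 qHTS, 1536-well; 2500 cells/well LYMP1-003; 5 hr 37 C settle; cpd 16 hr 37 C; MultiTox-Fluor reagent 60 min RT; live-cell protease fluor. 405/510; Hill-fit AC50; tetraoctylammonium bromide pos. ctrl.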

Assay [14] can be described thus: Cell Viability - LYMP2-008 (AID 980). Further: nearly all actives have a fitted effect of over 60% in size. Further: potency means the concentration at half of the fitted maximal effect.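 On activity change, negative = cytotoxicity: cells exposed to compound for 24 h at 37 °C; on the % scale 0 is the no-effect control and ±100 the full control effect.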 The following applies: LYMP2-008 lymphoblastoid cell viability, qHTS; series mostly up to 92.2 µM. A digest of the protocol: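 qHTS, human lymphoblastoid line, 2500 cells/well; 5 hr preincubation, 24 hr compound, 37 C. CellTiter-Glo ATP luminescence. AC50 via Hill equation. Tetraoctylammonium bromide positive control.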
Assay [15] has as its target Tumor necrosis factor (Homo sapiens) (UniProt P01375). Briefly: qHTS assay to identify small molecules that stimulate Tumor Necrosis Factor-alpha (TNF-alpha) secretion (AID 651757; active means well fitted curve in the direction sought with a large enough effect in the signal ratio; the % refers to the signal ratio; further: 0% is about no effect). The following applies: Human cells, HTRF 665/615 ratio; series mostly up to 92.2 µM. A digest of the protocol: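 Read-out is HTRF, a TR-FRET sandwich of cryptate- and XL665-labeled anti-TNF-alpha antibodies detecting cytokine secreted by THP-1 cells. Cells had been incubated with test compounds at 37 C for 17 hrs beforehand.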

Assay [16] is described as follows: qHTS assay for environmental chemicals that activate the Aryl hydrocarbon Receptor (AhR) signaling pathway (AID 651777). Further: nearly all actives have a fitted effect of over 15% in size. Further: potency means the concentration at half of the fitted maximal effect. On activation: % of control where 0% means no effect. The following applies: 1A2-DRE human hepatoma cells, luciferase, 24 h; activation: stronger effect = higher value. A digest of the protocol:
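Reporter gene assay: hepatoma cells with DRE/CYP1A2-luciferase, 24 hr compound incubation at 37 C, 5% CO2, luminescence after One-Glo (30 min, RT).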

For assay [17], the target named is Alpha-galactosidase (Coffea arabica) (UniProt Q42656). Kind of assay: Counterscreen for Glucocerebrosidase Inhibitors: qHTS Assay for Coffee Bean alpha-Galactosidase at pH 5.9 (AID 998).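 Further: plate controls were uninhibited enzyme for no effect and no-enzyme basal signal for full effect.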 The following applies: coffee bean alpha-galactosidase enzyme assay; series mostly up to 76.9 µM. The method, boiled down:
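Green coffee bean enzyme (2 nM) with 4-methylumbelliferyl alpha-D-galactopyranoside (80 uM) in 50 mM citric acid, 0.005% Tween-20, pH 5.9, 20 min at room temperature; compounds 0.7 nM–77 uM. Stopped at pH 10, fluorescence Ex365/Em440; Hill-fit AC50.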
A general note: The purpose of a counterscreen is to sort out artefacts and off-target activity.

Chain of Tumor necrosis factor (Homo sapiens) (P01375 whole entry, looked up): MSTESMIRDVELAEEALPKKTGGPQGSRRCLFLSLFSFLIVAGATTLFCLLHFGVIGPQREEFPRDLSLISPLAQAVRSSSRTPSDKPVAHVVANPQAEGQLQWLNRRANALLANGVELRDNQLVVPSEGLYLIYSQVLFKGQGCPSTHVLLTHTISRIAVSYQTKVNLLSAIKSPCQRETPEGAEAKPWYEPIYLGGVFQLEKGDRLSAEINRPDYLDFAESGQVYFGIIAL
Chain of Alpha-galactosidase (Coffea arabica) (Q42656 whole entry, looked up): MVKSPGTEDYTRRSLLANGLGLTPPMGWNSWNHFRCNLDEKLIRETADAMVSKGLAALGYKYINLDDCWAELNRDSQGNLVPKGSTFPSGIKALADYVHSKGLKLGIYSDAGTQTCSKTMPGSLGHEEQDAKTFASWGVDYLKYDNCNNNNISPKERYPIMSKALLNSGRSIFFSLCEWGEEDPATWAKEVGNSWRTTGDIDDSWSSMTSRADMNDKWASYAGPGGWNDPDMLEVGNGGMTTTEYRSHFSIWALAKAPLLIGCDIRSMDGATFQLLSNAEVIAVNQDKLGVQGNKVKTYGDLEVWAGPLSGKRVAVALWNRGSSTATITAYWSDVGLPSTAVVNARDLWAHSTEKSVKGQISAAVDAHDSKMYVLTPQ

As to `FC(F)(F)c1ccc(Cl)cc1`, the Potency in assay [1] and in [2] was over 92 µM in each case. Besides, the molecule was called inactive in assay [3], in [8], in assay [9], in assay [10] and in assay [11]. For the same molecule, the activity change, negative = cytotoxicity in assay [4] was 6.85%. Besides, the Potency entry in [5], in [6], in assay [7], in assay [13], in [14] and in assay [15] was “inactive” each time. Besides, the caspase-3 activation in assay [12] was 5.86% [at 91.7 µM, primary cells freshly taken from rat, solvent-only wells 0%, staurosporine 100%]. The activation in assay [16] was 0.0226% and 0.781%.

Turning to `Nc1ccccc1C(=O)OCCc1ccccc1`, the Potency in assay [1] was over 92 µM; in [2], over 92 µM; in assay [16], 44.7 µM (active). Moreover, the activity change, negative = cytotoxicity in assay [4] is -14.5%. Also, the Potency entry in assay [7], in assay [13], in [14] and in assay [15] was “inactive” throughout. For the same molecule, the molecule was called inactive in assay [8], in assay [9], in assay [10] and in assay [11]. For the same molecule, in [12], the caspase-3 activation is -20.4%.

With `O=[N+]([O-])c1cc(C(F)(F)F)cc([N+](=O)[O-])c1Cl`, the Potency is over 92 µM in assay [1], over 92 µM in assay [2] and 39.8 µM (active) in assay [14]. The call in assay [3], in [9], in assay [10] and in [11] was inactive. Further, the activity change, negative = cytotoxicity in assay [5] was -150% (active). Further, the Potency entry in assay [6], in assay [7], in assay [13] and in assay [15] was “inactive” in each case. Further, in [12], the caspase-3 activation was 6.02% [at 91.7 µM, primary cells freshly taken from rat, solvent-only wells 0%, staurosporine 100%]. The activation in assay [16] was 0.493%.

`N#CSCSC#N`: the Potency in assay [1] is 14.4 µM (active); in assay [2] it was 41.4 µM (active); in assay [4], 25.1 µM (active); in assay [5], 10 µM (active); in assay [6], 5.01 µM (active); in assay [7], 12.6 µM (active). Also, the Potency in assay [13] was 39.8 µM (active); in assay [14], 7.94 µM (active). Besides, the molecule was classed as inactive in [3], in [8], in assay [9] and in assay [11]. For the same molecule, the caspase-3 activation in [12] was -11.6%. Also, in assay [15], the Potency entry was “inactive”. In [16], the activation was 3.48% and -14.5%.

On to `C[C@@H]1O[C@@H](O[C@H]2C[C@@H](O)[C@]3(CO)[C@@H]4[C@@H](O)C[C@]5(C)[C@H](C6=CC(=O)OC6)CC[C@@]5(O)[C@H]4CC[C@@]3(O)C2)[C@H](O)[C@H](O)[C@@H]1O`, for which the call in assay [3] and in assay [17] was inactive.

Consider `O=C(CCl)c1ccccc1`, for which the Potency is 39.2 µM (active) in [1], 15.8 µM (active) in assay [5], 39.8 µM (active) in [13] and 12.6 µM (active) in assay [14]. Further, the activity change, negative = cytotoxicity is -113% (active) in assay [4] and -109% (active) in assay [7]. For the same molecule, the molecule was called inactive in assay [8], in assay [9], in assay [10] and in assay [11]. Also, the caspase-3 activation in [12] was -4.24%. Also, the Potency result in assay [15] was “inactive”. Besides, the activation in assay [16] was -0.199% and 2.38%.

For `Oc1c(Br)c(Br)c(Br)c(Br)c1Br`, the Potency in assay [1] and in assay [2] was over 92 µM each time. Moreover, the activity change, negative = cytotoxicity in assay [4] was -118% (active). Also, the Potency result in [5], in assay [6], in assay [7], in assay [13], in [14] and in assay [15] was “inactive” each time. In addition, the molecule was classed as inactive in assay [8], in assay [9], in assay [10] and in assay [11]. Moreover, the caspase-3 activation in assay [12] is 1.89%. The activation in assay [16] is 0.143%.

On to `CCCCCCCCn1sccc1=O`, for which the Potency was over 92 µM in [1]; 10.7 µM (active) in [2]; 12.6 µM (active) in assay [5]; 12.6 µM (active) in assay [6]; 12.6 µM (active) in assay [7]; 15.8 µM (active) in [13]. Further, in assay [14], the Potency is 7.94 µM (active). In addition, the outcome in assay [3], in [8], in assay [9], in assay [10] and in assay [11] was inactive. The activity change, negative = cytotoxicity in assay [4] was -113% (active). Besides, in [12], the caspase-3 activation was -21.1%. The Potency result in assay [15] was “inactive”. For the same molecule, the activation in assay [16] was 1.42% and -3.52%.

Take `Oc1c(Cl)cc(Cl)cc1Cl`: the Potency in assay [1] and in assay [2] was over 92 µM in each case. Further, the activation in [16] was 0.15% and 1.58%.

Turning to `N#CC(Cl)Cl`, the Potency in [1] is over 92 µM; in assay [2], over 92 µM; in assay [14] it was 12.6 µM (active). The molecule was classed as inactive in [3], in assay [8], in assay [9] and in [11]. The activity change, negative = cytotoxicity in assay [4] was 13.8%. Further, the Potency result in assay [5], in assay [6], in assay [7], in assay [13] and in [15] was “inactive” each time. Further, in assay [12], the caspase-3 activation is -4.27% [at 91.7 µM, primary cells freshly taken from rat, solvent-only wells 0%, staurosporine 100%]. In addition, the activation in [16] is 1.8%.
